Screens as filed in PubChem BioAssay.
A selection: hits, their analogues and other compounds. The true share with any hit is near 7.1%.
ELG1 genotox: genotoxicity induction in ELG1-luciferase HEK293T cells. actives 1.3% (n = 330,000). HEK293T ELG1-luciferase reporter, luminescence, 16 h. Potency, µM (titrated, usually from 46 µM), usual class: activators; note: nearly all actives have a fitted effect of over 60% in size
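Genotoxic stress is detected as increased luminescence from luciferase-tagged ELG1 in HEK293T cells, measured with ONE-Glo after a 16 hr treatment at 37 °C.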
MCF10A rereplic: induces DNA re-replication in MCF 10a normal breast cells. MCF 10A DNA re-replication, Hoechst nuclear intensity, 48 h. Potency, µM (titrated, usually from 46.1 µM), usual class: activators. actives 2.9% (n = 350,000). AID 624296; note: nearly all actives have a fitted effect of over 50% in size
ELG1 DNA repair: inhibitors of ELG1-dependent DNA repair in HEK293T cells | HEK293T ELG1-luciferase reporter, luminescence, 16 h; DNA damage induced by 5-fluorouridine | Potency, µM (doses to about 46.1 µM), hits mostly inhibitors | actives 2.3% (n = 330,000) | AID 504467; note: nearly all actives have a fitted effect of over 55% in size
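Luminescence from the luciferase reporter, measured 30 min after ONE-Glo reagent at room temperature, was the read-out. Beforehand, 2,000 cells per well were exposed for 16 hr at 37 °C to 5-fluorouridine together with compound or vehicle.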
p53 reactivator: mutant p53 re-activation in reporter cells; H1299 p53-A138V BP100-luciferase reporter, luminescence, 24 h; Potency, µM (doses to about 92.2 µM), usual class: activators; actives 0.063% (n = 320,000); AID 504706; note: nearly all actives have a fitted effect of over 45% in size
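p53-null H1299 cells stably carrying temperature-sensitive p53-A138V and a BP100-luciferase reporter were pinned with compounds (4-point, 1:5 series) and held 24 hrs at 37 deg C. Luminescence was read 10 min after detection reagent.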
SW480 rereplic: DNA re-replication induction in SW480 cells. SW480 DNA re-replication, Hoechst DNA content imaging, 48 h. Potency, µM (top dose mostly 46.1 µM), actives largely listed as activators. AID 624297. actives 1.8% (n = 340,000); note: nearly all actives have a fitted effect of over 55% in size
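Image-based DNA-content assay: after two days of treatment, nuclei were labelled with the DNA dye Hoechst and imaged, and hits were compounds raising the count of nuclei showing high fluorescence intensity.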
AT treatment: candidate therapy for ataxia-telangiectasia; F2112 A-T fibroblasts, KAP-1 phosphorylation AlphaLISA; neocarzinostatin DNA damage 30 min before lysis; Potency, µM (highest dose often 57.5 µM), most hits filed as activators; actives 0.19% (n = 320,000); note: nearly all actives have a fitted effect of over 45% in size
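hTERT-immortalized A-T patient fibroblasts (F2112), 500 cells/well in OPTI-MEM, 1% FBS, got compounds for 60 min, then NCS for 30 min at 37C. Lysates were then assayed for phospho-KAP-1 by AlphaLISA (anti-pKAP1 donor, anti-KAP1 acceptor beads), 6 hr at 25C.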
Of the large screens only hits and unclear results are named; the others gave an inactive call. Calls come from the whole dose curve; as a rule, active = well fitted curve in the direction sought with a large enough effect; inconclusive = small, poorly fitted or top-dose-only effect, or another doubt; inactive = no such curve, though single readings can be large; an effect the other way counts as inactive or inconclusive.

O=C(Sc1cccc2cccnc12)c1ccc(F)cc1	ELG1 genotox inconclusive, ELG1 DNA repair inconclusive (no result: MCF10A rereplic, SW480 rereplic)
CCOC(=O)CSc1nc(N2CCOCC2)c2c(c1C#N)CC(C)(C)OC2	ELG1 DNA repair 2.1µM
O=C(Nc1ccc2c(c1)OCO2)c1cc(C2CC2)on1	ELG1 genotox 2.1µM, MCF10A rereplic inconclusive, ELG1 DNA repair inconclusive
OC(COc1cccc2ccccc12)CN1CCN(c2ccccc2Cl)CC1 (configuration not stated)	MCF10A rereplic 18µM, SW480 rereplic inconclusive
COc1ccccc1CCC(=O)Nc1ccc(S(=O)(=O)Nc2cc(C)nc(C)n2)cc1	none
COc1ccccc1OCCCOc1ccc(C)cc1Br	ELG1 genotox 18µM, MCF10A rereplic inconclusive, ELG1 DNA repair inconclusive, p53 reactivator inconclusive
CCN(CC(=O)NCc1ccc(F)cc1)C(=O)/C=C/c1cc(OC)ccc1OC	none
COc1ccccc1N1CCN(C(=O)/C=C/c2ccc(C)cc2)CC1	MCF10A rereplic 23µM
CCc1ccc(N(C(=O)c2snc(C(N)=O)c2N)C(C(=O)NCC2CCCO2)c2cccs2)cc1 (configuration not stated)	MCF10A rereplic 18µM, ELG1 DNA repair inconclusive, SW480 rereplic inconclusive
CN1CCN(c2ccc(C(CC(N)=O)NC(=O)Cc3cccc4ccccc34)cc2[N+](=O)[O-])CC1 (configuration not stated)	none
CCC(C(=O)Nc1cc(F)ccc1F)n1nc(C)c2c(C)n(-c3ccc(C)cc3)nc2c1=O (configuration not stated)	ELG1 DNA repair inconclusive
CCOC(=O)N1CCN(C(=O)/C=C/c2ccc(OC)cc2)CC1	none
Cc1ccc(C(=O)Nc2ccc3c(c2)OCO3)cc1	ELG1 genotox 0.461µM, ELG1 DNA repair inconclusive
Cc1ccc(-c2cc(C(=O)N3CCN(c4ccc(O)cc4)CC3)c3ccccc3n2)cc1	ELG1 DNA repair inconclusive
N#CCc1nc(C(c2ccccc2)c2ccccc2)no1	MCF10A rereplic inconclusive
Cc1ccc(C)c(NC(=O)CCc2nnc3ccc(NCc4ccco4)nn23)c1	none
CC1CCN(c2ccc(C(=O)Nc3ccc4c(c3)OCO4)cc2[N+](=O)[O-])CC1	ELG1 DNA repair inconclusive
CCn1c(COC(=O)CNC(=O)c2cc(OC)c(OC)c(OC)c2)nc2cc(S(=O)(=O)N(C)C)ccc21	ELG1 genotox inconclusive
O=C(Nc1cc(Cl)ccc1-n1cncn1)c1ccc([N+](=O)[O-])s1	MCF10A rereplic 20.6µM, SW480 rereplic 23.1µM, AT treatment inconclusive
Cc1ccccc1NC(=S)NC(=O)CCc1ccccc1	none
CC(C)Nc1nc(NC(C)C)nc(N(C#N)CCOc2ccc(Cl)cc2Cl)n1	MCF10A rereplic 18µM, ELG1 DNA repair inconclusive, SW480 rereplic inconclusive (no result: AT treatment)
COc1ccc(-c2ccc(CCC(=O)O)n2CC(C)C)cc1	MCF10A rereplic inconclusive, SW480 rereplic 9.2µM
CCc1ccccc1NC(=O)CN(C)C(=O)CSc1nnc(Nc2ccc(C)cc2)s1	ELG1 DNA repair inconclusive
Cn1cncc1C#Cc1ccc2c(=O)c3ccccc3oc2c1	ELG1 DNA repair inconclusive
Cc1ccc(C(=O)COC(=O)CCNS(=O)(=O)c2ccccc2F)cc1	none
COC(=O)c1cc(=O)n(Cc2cccs2)c(=Nc2ccc(F)cc2)s1	none
O=C(NCCC1CCCCN1S(=O)(=O)c1ccccc1)C(=O)Nc1ccc(F)cc1F (configuration not stated)	MCF10A rereplic 18.4µM, SW480 rereplic inconclusive
CC(C)[C@H](NC(=O)c1ccc([N+](=O)[O-])cc1Cl)C(=O)N1CCN(C/C=C/c2ccccc2)CC1	ELG1 DNA repair 13µM
CC(C)Oc1ccc(C(=O)OC(C)C(=O)Nc2nc(-c3cccc([N+](=O)[O-])c3)cs2)cc1 (configuration not stated)	ELG1 DNA repair 16µM
N#C/C(=C\c1ccccc1[N+](=O)[O-])C(=O)NCc1ccccc1	MCF10A rereplic inconclusive, ELG1 DNA repair 1.8µM, SW480 rereplic inconclusive
CCOc1ccc(C(=O)NC(=S)Nc2cccc(NC(=O)c3ccco3)c2)cc1[N+](=O)[O-]	MCF10A rereplic inconclusive, ELG1 DNA repair 23µM
COc1cccc(-c2cc(C(F)(F)F)n3nc(C(=O)N4CCCCC4c4cccnc4)cc3n2)c1 (configuration not stated)	MCF10A rereplic inconclusive, ELG1 DNA repair 20.6µM, SW480 rereplic inconclusive
COc1ccc(NC(=O)CN(C)C(=O)c2cccc(S(=O)(=O)Nc3ccc(F)cc3)c2)cc1	p53 reactivator inconclusive
COc1ccc(/C=C/c2nc3ccccc3n2Cc2ccccc2OC)cc1	ELG1 genotox inconclusive, MCF10A rereplic 16µM, ELG1 DNA repair inconclusive, p53 reactivator inconclusive, SW480 rereplic inconclusive
COc1ccc(C(=O)Nc2ccc3ccccc3c2)cc1	ELG1 genotox 0.461µM, ELG1 DNA repair inconclusive (no result: p53 reactivator)
O=C1c2ccccc2C(=O)C1c1ccc2ccccc2n1	ELG1 genotox 0.13µM, MCF10A rereplic inconclusive, ELG1 DNA repair inconclusive, p53 reactivator inconclusive
Cc1cccc(NC(=O)CN2C(=O)N/C(=C/c3ccc(-c4cccc(C(=O)O)c4C)o3)C2=O)c1	none
CCOc1ccc2nc3cc(N)ccc3c(N)c2c1	none (no result: ELG1 genotox, ELG1 DNA repair, p53 reactivator, AT treatment)
Cn1nnnc1Sc1ncnc2scc(-c3ccc(Br)cc3)c12	MCF10A rereplic inconclusive, ELG1 DNA repair inconclusive, SW480 rereplic inconclusive
O=C(COc1ccc2c3c(c(=O)oc2c1)CCC3)Nc1ccccn1	ELG1 genotox 1.64µM, ELG1 DNA repair inconclusive, p53 reactivator inconclusive
O=[N+]([O-])c1cc(-c2nc(-c3ccncc3)no2)ccc1Cl	ELG1 DNA repair inconclusive
NC(=O)C1(Nc2ccc(C(=O)O)cc2)CCCC1	none (no result: ELG1 genotox, ELG1 DNA repair, p53 reactivator, AT treatment)
COc1ccc(-c2cc(C(=O)N3CCCCCC3)c3ccccc3n2)c(OC)c1	ELG1 DNA repair inconclusive
O=C(N/N=C/c1ccc2ncccc2c1)c1cc(-c2cccs2)nc2ccccc12	MCF10A rereplic 5.8µM, ELG1 DNA repair inconclusive
COc1ccc(C2=NCN(c3ccc(C)cc3)C(=S)N2)cc1	ELG1 genotox 16.4µM, ELG1 DNA repair inconclusive (no result: AT treatment)
O=C(NCc1cccnc1)C1CC2c3ccccc3C1c1ccccc12 (configuration not stated)	none
O=C1C=CC(c2ccccc2)(c2ccccc2)CC1	none (no result: ELG1 genotox, ELG1 DNA repair, p53 reactivator, AT treatment)
CCN(Cc1ccccc1)C(=O)CN1C(=O)COc2ccc(S(=O)(=O)NC3CCCC3)cc21	SW480 rereplic inconclusive
